Laboratory results from PubChem BioAssay AID1347383 (Zoeller Lab, School of Medicine, Boston University, 2020).
Active and inactive are the calls of the source.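 The calls were made as follows: active = cell survival after UV exposure 2 SD above solvent-only control wells at 10 µM, confirmed on one or two repeats; inactive = the rest.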

Assay: protection of CHO cells from pyrene-fatty acid UV killing, primary screen, phospholipid biosynthesis inhibitor project, ZR-82 cells, Analyticon library, screen 2 (AID 1347383);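 also: survival reflects blocked phospholipid synthesis cutting uptake of the phototoxic fatty acid; compound and fatty acid exposure 3 h then viability read next day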
Conditions: ZR-82 CHO cells, CellTiter Blue, at 10 µM, peroxisome-deficient CHO-K1 variant, with DGAT-1, DGAT-2 and ACAT inhibitors

| SMILES | outcome |
| --- | --- |
| CC(C)C(=O)C1(C(C)CC(=O)O)CCC(C)C(=O)C1 (stereo not given) | inactive |
| CSCC1OC(n2cnc3c(=O)[nH]cnc32)C(O)C1O (stereo not given) | inactive |
| OC1C(c2ccccc2)CCC(O)(c2ccccc2)C1O (stereo not given) | inactive |
| CC(=O)OC/C(=C\COc1cc(=O)oc2cccc(C)c12)CCC=C(C)C | inactive |
| COc1ccc(/C=C/C(=O)O)cc1OC | inactive |
| CC(=O)O[C@H]1CC2C(COC(=O)CC(C)C)=CO[C@@H](OC(=O)CC(C)C)C2[C@@]12CO2 (stereo not given in full) | inactive |
| O=C1c2c(O)cc(O)cc2O[C@H](c2ccccc2)[C@H]1O | inactive |
| C=C1CCC2OC(=O)C(C)=C2C2C1C13OC1(CC(C)C3=O)C1OC21C (stereo not given) | inactive |
| O=c1ccc2ccc(O)cc2o1 | inactive |
| CC1CCC2C(C(=O)O)=CC3C(O)C(C)(C)CC123 (stereo not given) | inactive |
| C/C=C/c1ccc2oc(-c3ccc(O)c(OC)c3)c(C)c2c1 | inactive |
| O=C(CCCCc1ccc(O)cc1)CCc1ccc(O)cc1 | inactive |
| Oc1cc(O)cc(CCCCCCCCCCc2cc(O)cc(O)c2)c1 | inactive |
| COc1ccc(C(O)C(C)OC2OC(CO)C(O)C(O)C2O)cc1 (stereo not given) | inactive |
| COc1ccc(OC2OC(COC3OCC(O)C(O)C3O)C(O)C(O)C2O)cc1OC (stereo not given) | inactive |
| CCCCCCCCCCCc1cc(O)cc(O)c1 | inactive |
| COc1cc(C(O)C(C)O)ccc1OC(C)Cc1cc(OC)c(OC)c(OC)c1 (stereo not given) | inactive |
| C[C@@H]1C[C@@H](O)C2[C@@](C)(CO)CCC[C@]2(C)[C@@]1(O)CCc1ccoc1 (stereo not given in full) | inactive |
| COc1cc(C[C@H]2COC[C@@H]2Cc2ccc(O)c(OC)c2)ccc1O | inactive |
| COc1c(O)cc([C@@H]2Oc3cc(O)cc(O)c3C[C@@H]2O)cc1O | inactive |

| SMILES | outcome |
| --- | --- |
| CC(=O)OC1CC2C(C)(C)C(=O)C=CC2(C)C2CC(=O)C3=C(CCC3C3=CC(O)OC3=O)C12C (stereo not given) | inactive |
| CCCCCC1CC(O)CC(=O)O1 (stereo not given) | inactive |
| CS/C=C/C(=O)O[C@@H]1CCC2=CC(=O)C(=C(C)C)C[C@]2(C)[C@H]1C | inactive |
| CCCCCC(O)CC(O)CC(=O)O (stereo not given) | inactive |
| COc1c(O)ccc2c1C(=O)c1ccccc1C2=O | inactive |
| CCCC/C=C\CCCCCCCc1cc(=O)c2ccccc2n1C | inactive |
| COc1cc(CCc2ccccc2)cc(O)c1C/C=C(\C)CCC=C(C)C | inactive |
| COC(=O)C1C(O)CCC2CN3CCc4c([nH]c5ccccc45)C3CC21 (stereo not given) | inactive |
| COC(=O)c1ccccc1O[C@@H]1O[C@H](CO)[C@@H](O)[C@H](O)[C@H]1O[C@@H]1O[C@@H](C)[C@H](O)[C@@H](O)[C@H]1O | inactive |
| CCC(C)C1NC(=O)C(C)NC1=O (stereo not given) | inactive |
| OC1c2ccccc2-c2c3c(cc4c2C1NCC4)OCO3 (stereo not given) | inactive |
| O=c1c(O)c(-c2c(O)cccc2O)oc2cc(O)cc(O)c12 | inactive |
| CC1(O)CCC2C(C3C1CCC3(C)O)C2(C)C (stereo not given) | inactive |
| CC(=O)OC(C)C(C)(O)C(=O)O[C@@H]1CC[C@]2(C)CC(=O)C(=C(C)C)C[C@H]2[C@]1(C)OC(C)=O (stereo not given in full) | inactive |
| O=c1c(O)c(-c2ccc(O)cc2)oc2cc(O)cc(O)c12 | inactive |
| CCCCCCCCCCC1CC2=C(OC(CCCCCCC)CC2=O)C(=O)O1 (stereo not given) | inactive |
| CC(=O)c1c(O)cc(O)c(C/C=C(\C)CCC=C(C)C)c1O | inactive |
| C[C@H](O)c1nc2ccccc2c(=O)[nH]1 | inactive |
| C=C1C=CC(C(C)C)CCC(=C)C(O)CC1 (stereo not given) | inactive |
| CCCCCCCCCCCCCCCCC1C(=O)OC(C)C1OC (stereo not given) | inactive |
